Measurements as given in PubChem BioAssay (NCI).
This is part of a sample that, as a whole, favours compounds with a hit. Of some 83,000 tested, about 20% had one in any assay.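 Negative percent growth values reflect cell death: -40 means 40% of the cells present at the start died, and -100 means all died.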 Active and inactive are the calls of the source. How the source made its calls: active means growth percent below 10; inactive means the rest.

Tested on: HL-60(TB) leukemia
Assay: NCI-60 one-dose screen, 48 h (100 = growth as untreated, 0 = no growth, -100 = all killed)
Conditions: 10 µM unless noted

Q: `C=CCOc1ccc2c(C)cc(=O)oc2c1` was tested. Which growth did it give?
A: 118% (inactive)

Q: `O=C1C(Br)=CC2C1C1C3CCC3C2(Br)C12OCCO2` (stereo not given) was tested. Which growth did it give?
A: -6.23% (active)

Q: For `COc1cccc(-c2nn(-c3ccccc3)cc2-c2ccnc(N3CCOCC3)c2)c1`, which growth is on record?
A: 44.9% (inactive)

Q: How did the growth turn out when `COC(=O)Nc1cccc(Cl)c1OC` was run?
A: 103% (inactive)

Q: How did the growth turn out when `COc1ccc(OC)c(/C=C/C(=O)N/N=C/c2ccc(Cl)cc2)c1` was run?
A: 20.1% (inactive)

Q: Which growth does the source give for `N#Cc1ccc(OC(=O)Nc2ccc(Cl)c(Cl)c2)cc1` here?
A: 64.2% (inactive)

Q: Which growth does the source give for `CC[C@H](C)[C@H]1NC(=O)[C@@H](N[C@](C)(O)[C@@H](N)CC(C)C)[C@@H](C)OC(=O)[C@H](Cc2ccc(OC)cc2)N(C)C(=O)[C@@H]2CCCN2C(=O)[C@H](CC(C)C)NC(=O)[C@@H](C)C(=O)[C@H](C(C)C)OC(=O)C[C@@H]1O` here?
A: -27.7% (active)

Q: Which growth does the source give for `COc1ccc2c(c1)OC(N)=C(C#N)C2c1ccc(F)c(F)c1` (stereo not given) here?
A: -18.4% (active)

Q: `CN1CCN(/C=C2\CC(C(=O)NCc3ccc(Cl)cc3Cl)NC2=O)CC1` (stereo not given) was tested. Which growth did it give?
A: 103% (inactive)

Q: `C[C@@H](O)[C@H]1C(=O)N2C(C(=O)O)=C(SC3CN[C@H](C(=O)N(C)C)C3)[C@H](C)[C@H]12` (stereo not given in full) was tested. Which growth did it give?
A: 87% (inactive)

Q: Which growth does the source give for `O=C1CC(c2nc3ccccc3s2)CN1C1CCCCC1` (stereo not given) here?
A: 91.3% (inactive)

Q: Which growth does the source give for `O=[N+]([O-])c1cccc(C2c3ccccc3Oc3ccccc32)c1` here?
A: 99% (inactive)

Q: How did the growth turn out when `Cn1ccc(=O)nc1` was run?
A: 105% (inactive)

Q: For `CCOC(=O)Nc1ccc2c(c1)C(=O)N(CCOC)c1ccccc1O2`, which growth is on record?
A: -17.1% (active)

Q: For `COc1cc(-c2nc3ccccc3s2)ccc1NC(=O)COc1ccc(Cl)cc1`, which growth is on record?
A: 56.3% (inactive)

Q: With `O=C1C=CC(=O)C2=C1CCCC2` as the molecule, how does the growth read?
A: 28.7% (inactive)

Q: For `C=CCSC(CC)(CC)C(=O)NC`, which growth is on record?
A: 89.3% (inactive)

Q: For `c1ccc(Nc2nnc(-c3cc(-c4cccnc4)n(-c4ccccc4)n3)s2)cc1`, which growth is on record?
A: 70.8% (inactive)

Q: Which growth does the source give for `COc1cc(C(=O)/C=C/c2cccnc2Nc2ccccc2)cc(OC)c1OC` here?
A: -31.2% (active)

Q: How did the growth turn out when `COC(=O)C1Cc2ccccc2CN1C(=O)c1ccc2c(c1)Cc1ccccc1-2` (stereo not given) was run?
A: 13.4% [50 µM] (inactive)

Q: With `COc1cc(/C=C2\COc3ccc(O)c(O)c3C2=O)cc(OC)c1` as the molecule, how does the growth read?
A: -29.8% (active)

Q: How did the growth turn out when `COc1cc(C(=O)n2nc(N3CCOCC3)c3cc(-n4cccc4)ccc32)cc(OC)c1OC` was run?
A: 61.6% (inactive)

Q: How did the growth turn out when `CC1=C[C@@H]2c3c(c(O)c(O)c4oc5cc(O)cc(O)c5c(=O)c34)[C@@H](c3cc(O)c(O)c4oc5cc(O)cc(O)c5c(=O)c34)[C@@H]2C(C)(C)C1` was run?
A: -3.85% (active)

Q: For `CN(C)CCCNC(=O)c1cncnc1Nc1ccc(OCc2cccc(F)c2)c(Cl)c1`, which growth is on record?
A: -60.7% (active)

Q: For `CCCCCCCC/C=C\CCCCCCCC(=O)OCCCCCC`, which growth is on record?
A: 93.6% (inactive)

Q: Which growth does the source give for `COc1ccc(Nc2cc(C)nc(NCCCNc3ccnc4cc(Cl)ccc34)n2)cc1` here?
A: -75.7% (active)

Q: Which growth does the source give for `NC(=O)c1cccc(-n2ccc3cc(NC(=O)Nc4ccc(Cl)c(Cl)c4)ccc32)n1` here?
A: 102% (inactive)

Q: With `CC(C)N(CCOC(=O)Nc1ccccc1Cl)C(C)C` as the molecule, how does the growth read?
A: 103% (inactive)

Q: With `N/C(=N\C(N)=N\c1nc2ccccc2s1)c1ccncc1` as the molecule, how does the growth read?
A: 35.2% (inactive)

Q: Which growth does the source give for `CCCCCCc1nc2c(c(C)nn2-c2ccccc2)c2c1CCCCC2` here?
A: 108% (inactive)

Q: With `O=C(/C=C/c1ccccc1)c1ccc(O)c(CN2CCN(c3cc4c(cc3F)c(=O)c(C(=O)O)cn4C3CC3)CC2)c1` as the molecule, how does the growth read?
A: -6% (active)

Q: `COc1cc(/C=N/O)nc(-c2ccccn2)c1` was tested. Which growth did it give?
A: -13.5% (active)

Q: Which growth does the source give for `COc1ccc2c(c1)nc(N)c1c3ccccc3cn21` here?
A: 67.1% (inactive)

Q: How did the growth turn out when `Fc1cccc(Oc2ccc(Nc3ncnc4ccc(OCCCN5CCOCC5)cc34)cc2Cl)c1` was run?
A: 83.6% (inactive)

Q: How did the growth turn out when `Cc1cccc(-c2nc(Nc3ccc4ncsc4c3)c3ccccc3n2)n1` was run?
A: 62.5% (inactive)
